Source: PubChem BioAssay
The source made the active and inactive calls.

Columns and labels:
[1] = small molecules captured by biotinylated probe aFSTL3 – biochemical, small-molecule microarray, fluorescence 635/667, stem cell growth factor project, primary screen (AID 1064); details: higher = more signal;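 further: measures binding of the biotinylated anti-FSTL3 antibody to printed compounds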
[2] = binders from COS7 lysate, DM2A8 probe, primary screen, torsin A project, cell lysate, small-molecule microarray, fluorescence 635/667 (AID 1065); details: higher = more signal, COS7 lysate expressing mutant human TOR1A
[3] = small molecules captured by biotinylated probe aFGF2 – biochemical, small-molecule microarray, fluorescence 635/667, stem cell growth factor project, primary screen (AID 1067); details: higher = more signal;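 further: measures binding of biotinylated aFGF2 protein to printed compounds on slides; z-score merges feature fluorescence and signal-to-noise across triplicate slides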
[4] = small molecules captured by biotinylated probe aFGF10 – biochemical, small-molecule microarray, fluorescence 635/667, stem cell growth factor project, primary screen (AID 1071); details: higher = more signal;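 further: score merges 667 nm spot intensity and signal to noise from triplicate slides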
[5] = target: Neurogenic locus notch homolog protein 2 (Homo sapiens) (UniProt Q04721); experiment: small molecules binding Notch2 protein – biochemical, small-molecule microarray, 635 nm fluorescence, stem cell growth factors, primary screen (AID 1073); details: higher = more signal
[6] = target: Pro-neuregulin-1, membrane-bound isoform (Homo sapiens) (UniProt Q02297); experiment: small molecules binding neuregulin-1 protein – biochemical, small-molecule microarray, fluorescence 635/667, psychiatric disease protein project, primary screen (AID 1075); details: NRG1 binding, 635 nm fluorescence, higher = more signal;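 further: score combines 667 nm spot fluorescence with signal to noise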
[7] = system: Neuregulin-1 EGF-like domain; experiment: small molecules binding NRG1 EGF domain – biochemical, small-molecule microarray, 635 nm fluorescence, primary screen (AID 1081); details: higher = more signal;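 further: binding of the protein to compounds printed on small-molecule microarray slides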
[8] = FRG1 expression reporter modulators in myotubes – cell-based, C2C12 myotubes, firefly/Renilla luciferase, luminescence, FRG1 inhibition for FSHD, primary screen (AID 1084); details: FRG1 promoter luciferase, higher = more signal, called active from +8 up or from −8 down
[9] = small molecules captured by biotinylated probe aFST – biochemical, small-molecule microarray, fluorescence 635/667, stem cell growth factor project, primary screen (AID 1086); details: higher = more signal;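 further: score merges 667 nm fluorescence with signal-to-noise of each printed compound spot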
[10] = binders of probe aHhip on microarray, primary screen, stem cell growth factor project, biochemical, small-molecule microarray, fluorescence 635/667 (AID 1087); details: higher = more signal;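 further: score merges spot fluorescence at 667nm with spot signal to noise ratio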

Chain of Pro-neuregulin-1, membrane-bound isoform (Homo sapiens) (Q02297 whole entry, looked up, the tested form may be a part, canonical isoform): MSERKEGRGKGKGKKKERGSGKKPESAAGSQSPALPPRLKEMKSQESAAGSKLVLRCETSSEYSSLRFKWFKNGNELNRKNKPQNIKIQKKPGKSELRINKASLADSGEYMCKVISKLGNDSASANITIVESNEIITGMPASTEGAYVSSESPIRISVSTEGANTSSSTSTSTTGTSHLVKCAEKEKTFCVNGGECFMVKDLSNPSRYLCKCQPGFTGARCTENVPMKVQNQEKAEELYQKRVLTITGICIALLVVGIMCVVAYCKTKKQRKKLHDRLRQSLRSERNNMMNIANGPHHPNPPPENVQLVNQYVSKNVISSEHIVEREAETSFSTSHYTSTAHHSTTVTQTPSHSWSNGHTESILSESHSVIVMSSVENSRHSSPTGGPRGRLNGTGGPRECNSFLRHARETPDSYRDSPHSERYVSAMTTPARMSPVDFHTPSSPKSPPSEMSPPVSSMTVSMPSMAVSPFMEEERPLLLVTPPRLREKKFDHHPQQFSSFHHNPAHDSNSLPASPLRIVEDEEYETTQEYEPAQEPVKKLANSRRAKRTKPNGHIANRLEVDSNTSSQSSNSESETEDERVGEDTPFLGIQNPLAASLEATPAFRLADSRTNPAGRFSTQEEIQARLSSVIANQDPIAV
Chain of Neurogenic locus notch homolog protein 2 (Homo sapiens) (Q04721 whole entry, looked up, canonical isoform): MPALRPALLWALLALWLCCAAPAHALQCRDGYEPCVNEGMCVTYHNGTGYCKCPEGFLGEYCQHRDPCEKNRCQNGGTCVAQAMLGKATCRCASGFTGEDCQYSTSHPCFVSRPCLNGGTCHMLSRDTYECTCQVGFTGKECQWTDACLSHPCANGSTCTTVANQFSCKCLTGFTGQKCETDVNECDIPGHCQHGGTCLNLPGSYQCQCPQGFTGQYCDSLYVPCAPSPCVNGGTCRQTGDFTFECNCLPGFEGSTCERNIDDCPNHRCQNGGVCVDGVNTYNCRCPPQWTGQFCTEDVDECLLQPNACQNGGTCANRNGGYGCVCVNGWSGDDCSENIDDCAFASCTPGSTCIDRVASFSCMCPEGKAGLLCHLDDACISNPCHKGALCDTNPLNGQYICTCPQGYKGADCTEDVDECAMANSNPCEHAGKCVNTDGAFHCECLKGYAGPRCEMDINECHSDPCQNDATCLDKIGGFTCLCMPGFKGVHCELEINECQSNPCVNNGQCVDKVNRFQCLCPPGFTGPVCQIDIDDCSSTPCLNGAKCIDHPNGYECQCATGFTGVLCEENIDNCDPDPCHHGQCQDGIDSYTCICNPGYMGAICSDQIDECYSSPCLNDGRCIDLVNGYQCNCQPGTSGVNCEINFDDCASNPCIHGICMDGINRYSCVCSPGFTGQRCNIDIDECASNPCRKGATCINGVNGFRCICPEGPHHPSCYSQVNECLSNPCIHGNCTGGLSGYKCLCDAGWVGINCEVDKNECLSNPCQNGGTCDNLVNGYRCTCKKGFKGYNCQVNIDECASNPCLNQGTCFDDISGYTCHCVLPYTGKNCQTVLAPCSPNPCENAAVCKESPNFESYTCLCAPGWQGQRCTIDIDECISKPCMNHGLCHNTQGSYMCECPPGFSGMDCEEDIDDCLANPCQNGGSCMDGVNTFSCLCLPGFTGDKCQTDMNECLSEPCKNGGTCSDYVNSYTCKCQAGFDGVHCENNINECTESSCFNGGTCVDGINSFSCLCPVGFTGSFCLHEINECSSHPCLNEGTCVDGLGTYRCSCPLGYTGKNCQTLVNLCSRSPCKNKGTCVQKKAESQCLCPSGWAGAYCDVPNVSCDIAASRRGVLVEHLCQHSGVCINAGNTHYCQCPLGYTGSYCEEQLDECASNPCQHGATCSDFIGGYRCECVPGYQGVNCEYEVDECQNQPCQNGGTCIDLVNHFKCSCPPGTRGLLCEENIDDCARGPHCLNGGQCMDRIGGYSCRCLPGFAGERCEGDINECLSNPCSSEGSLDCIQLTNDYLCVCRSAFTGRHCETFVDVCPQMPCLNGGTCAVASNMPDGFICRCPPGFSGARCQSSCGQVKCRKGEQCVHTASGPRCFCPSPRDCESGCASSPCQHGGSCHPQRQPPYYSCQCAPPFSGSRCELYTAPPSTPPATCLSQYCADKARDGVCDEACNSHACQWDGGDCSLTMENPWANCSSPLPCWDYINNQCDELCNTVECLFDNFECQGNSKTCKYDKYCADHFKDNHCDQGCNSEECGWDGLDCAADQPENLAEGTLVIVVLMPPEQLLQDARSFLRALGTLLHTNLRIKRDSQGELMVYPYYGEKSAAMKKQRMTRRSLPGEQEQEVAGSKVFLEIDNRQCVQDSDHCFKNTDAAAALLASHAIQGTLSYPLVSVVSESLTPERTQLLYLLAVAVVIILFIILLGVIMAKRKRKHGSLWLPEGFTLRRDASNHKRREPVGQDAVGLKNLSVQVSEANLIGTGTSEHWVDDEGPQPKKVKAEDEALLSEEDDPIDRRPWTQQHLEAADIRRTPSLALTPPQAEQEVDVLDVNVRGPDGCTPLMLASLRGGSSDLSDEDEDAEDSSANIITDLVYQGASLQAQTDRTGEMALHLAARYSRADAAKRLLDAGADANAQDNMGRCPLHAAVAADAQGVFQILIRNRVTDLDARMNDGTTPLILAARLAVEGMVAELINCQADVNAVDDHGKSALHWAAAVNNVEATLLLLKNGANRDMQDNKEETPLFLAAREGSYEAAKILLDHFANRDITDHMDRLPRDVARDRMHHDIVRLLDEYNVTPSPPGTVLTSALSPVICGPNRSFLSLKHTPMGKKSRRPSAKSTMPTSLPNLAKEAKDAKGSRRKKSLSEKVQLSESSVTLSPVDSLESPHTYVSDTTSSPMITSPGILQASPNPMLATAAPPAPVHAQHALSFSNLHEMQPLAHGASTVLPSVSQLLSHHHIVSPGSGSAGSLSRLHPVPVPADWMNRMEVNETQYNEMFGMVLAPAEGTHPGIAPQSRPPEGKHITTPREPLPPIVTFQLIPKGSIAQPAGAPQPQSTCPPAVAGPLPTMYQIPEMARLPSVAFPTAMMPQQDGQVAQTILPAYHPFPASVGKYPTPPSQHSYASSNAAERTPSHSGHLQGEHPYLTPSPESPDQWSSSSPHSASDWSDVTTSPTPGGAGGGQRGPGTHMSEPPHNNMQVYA

| SMILES | composite z-score [1] | composite z-score [2] | composite z-score [3] | composite z-score [4] | composite z-score [5] | composite z-score [6] | composite z-score [7] | z-score [8] | composite z-score [9] | composite z-score [10] |
| --- | --- | --- | --- | --- | --- | --- | --- | --- | --- | --- |
| COc1ccc([Si](C)(C)[C@@H]2[C@@H](CC(=O)N(CCO)Cc3ccccc3)O[C@]3(C(=O)N(Cc4ccc(N5C(=O)c6cccc7cccc5c67)cc4)c4ccccc43)[C@H]2C)cc1 | -0.0031 | 0.407 | -0.0876 | 0.181 | 0.494 | 0.933 | 0.956 | -1.76 (inactive) | -0.0542 | -0.353 |
| C=CCOC(=O)[C@H]1[C@@H]2C(=O)O[C@@H](c3ccccc3)[C@@H](c3ccccc3)N2[C@@H](c2ccc(OCCOC(=O)[C@H]3C[C@H]4C(=O)N[C@@H](CC(C)C)C(=O)N4[C@H]3c3ccc(O)cc3)cc2)[C@]12C(=O)Nc1ccccc12 | -0.109 | 1.34 | -0.079 | 0.868 | 1.46 | 1.45 | 1.43 | -0.0648 (inactive) | 0.174 | 0.213 |
| CCCc1cc2c(n1CCc1ccc(Cl)cc1)C(C)C1CN(C(=O)c3ccccc3)C(C)(C(=O)OC)C21 (stereo not given) | 1.44 | 0.721 | 0.384 | 0.204 | 1.73 | 1.78 | 0.937 | 1.91 (inactive) | 1.1 | 2.27 |
| [N-]=[N+]=Nc1ccccc1C[C@@]1(C(=O)NCC(O)CO)N=C(c2ccc(OCCCO)cc2)O[C@@H]1c1ccccc1 (stereo not given in full) | 0.134 | -0.243 | -0.073 | 0.165 | 0.513 | 0.706 | 1.1 | -2.46 (inactive) | 0.146 | -0.0994 |
| CC(C)C(=C=CC[C@H](O)c1ccccc1OCCO)C[C@H](O)c1cc(Cl)cc(Cl)c1O | -0.435 | 0.807 | -0.0266 | 0.742 | 0.648 | 1.6 | 0.889 | -0.926 (inactive) | 0.454 | 0.0505 |
| O=C1C[C@@](C(=O)NC2CC2)(c2ccc([N+](=O)[O-])cc2)[C@@H](c2ccc(CO)cc2)N1C1CCCCC1 | -0.281 | 0.286 | 0.0626 | 0.907 | 0.804 | 1.81 | 1.3 | -0.534 (inactive) | 0.832 | 0.164 |
| C=C(CCCC)C(=O)CC[C@@H](OC(=O)c1ccccc1-c1ccccc1C(=O)O)c1ccccc1OCCO | -0.173 | 0.222 | -0.0566 | 0.803 | -0.0697 | -0.0918 | 0.0551 | -0.39 (inactive) | -0.501 | 0.0373 |
| CC1CC/C=C\[C@H]2OC34C=CCN(Cn5nnc6ccccc65)C(=O)[C@H]3N(CCCCCCO)C(=O)[C@@H]4C2C(=O)O1 (stereo not given in full) | 0.372 | -1.11 | -0.176 | -0.539 | -0.964 | 2.14 | 1.59 | -0.863 (inactive) | -0.541 | -0.169 |
| CC(C)(C)N1CC=CC23O[C@@H]4/C=C\CCCOC(=O)C4[C@H]2C(=O)N(CCCO)[C@@H]3C1=O (stereo not given in full) | 0.164 | -0.496 | -0.203 | -0.147 | -0.864 | 1.07 | 1.1 | 0.502 (inactive) | -0.582 | -0.286 |
| C=C(CCCC)/C(=C/C[C@H](OC(=O)c1ccncc1)c1cccc(OCCO)c1)c1cnc2ccccc2c1 | -0.279 | 0.824 | 0.0437 | 0.595 | 0.974 | 1.56 | 1.04 | 0.996 (inactive) | 0.346 | -0.0491 |
| CN1C(=O)C2C(C1=O)C1C=C(CCCO)C2C(C2CC2)N1Cc1cccc(OC(F)(F)F)c1 (stereo not given) | -0.143 | -0.122 | -0.13 | -0.203 | -0.254 | 2 | 1.3 | -0.688 (inactive) | 0.0794 | -0.242 |
| O=C(NCc1ccccc1)[C@@H]1c2ccccc2C(=O)N(Cc2cc(C(F)(F)F)cc(C(F)(F)F)c2)[C@H]1c1ccc(CO)cc1 | -0.501 | 1.62 | -0.118 | 0.409 | 0.685 | 0.71 | 1.27 | -0.354 (inactive) | 0.423 | 0.0505 |
| CC(C)C[C@@H]1NC(=O)[C@@H]2C[C@H](C(=O)NCCCCCCNC(=O)CS)[C@H](c3cccc(OCCO)c3)N2C1=O | -0.514 | 1.05 | 0.0379 | 0.968 | 1.34 | 1.21 | 1.39 | 0.509 (inactive) | 0.756 | -0.069 |
| O=C1O[C@H](Cc2ccccc2)[C@@H]2[C@H]3C=CCCC=C3CN2[C@H]1Cc1ccc(O)cc1 | -0.117 | -0.0933 | -0.0692 | -0.026 | -0.562 | -0.465 | 0.0706 | 0.0201 (inactive) | 0.142 | 0.0976 |
| CC1CC/C=C\[C@H]2OC34C=CCN(c5ccc6ccccc6c5)C(=O)[C@H]3N(C(C)CO)C(=O)[C@@H]4C2C(=O)O1 (stereo not given in full) | 0.018 | -1.51 | -0.178 | -0.489 | -0.858 | -0.318 | -0.0133 | 1.14 (inactive) | -0.187 | -0.0994 |
| COc1cc(CO)cc(I)c1O[C@H]1C=C(C(=O)NCCO)C[C@@H]2O[C@H]12 | 0.167 | 0.622 | -0.111 | 0.251 | 0.864 | 0.366 | 1.46 | -1.44 (inactive) | 0.164 | -0.199 |
| CCN(CC)c1ccc(N2CC=CC34O[C@@H]5C=CCCOC(=O)C5[C@H]3C(=O)N(C(C)CO)[C@@H]4C2=O)cc1 (stereo not given in full) | 0.221 | 0.864 | -0.0627 | -0.227 | -0.371 | 0.415 | 1.36 | 0.725 (inactive) | -0.0426 | -0.34 |
| NC(=O)NCC#Cc1ccc2c(c1)[C@]1(C(=O)N2)[C@H](c2ccc(OCCO)cc2)N2[C@H](c3ccccc3)[C@H](c3ccccc3)OC(=O)[C@H]2[C@@H]1C(=O)NC[C@H](O)c1ccccc1 | -0.142 | -0.329 | -0.0586 | 0.029 | 0.322 | 0.577 | -0.164 | -0.0847 (inactive) | 0.103 | -0.134 |
| O=C(NC1CC1)[C@@H]1c2ccccc2C(=O)N(Cc2cc(C(F)(F)F)cc(C(F)(F)F)c2)[C@H]1c1ccc(CO)cc1 | -0.758 | 0.332 | -0.223 | 0.0757 | -0.134 | 1.4 | 1.36 | 0.102 (inactive) | -0.131 | -0.863 |
| CC(C)(C)N1CC=CC23O[C@@H]4C=CCOC(=O)[C@@H]4[C@H]2C(=O)N(CCO)[C@@H]3C1=O (stereo not given in full) | 0.56 | -0.483 | -0.206 | -0.437 | -0.638 | 1.87 | 1.66 | 0.639 (inactive) | -0.633 | -0.274 |
| O=C(NCCN1CCOCC1)[C@@H]1c2ccccc2C(=O)N(Cc2ccc(OC(F)(F)F)cc2)[C@H]1c1ccc(CO)cc1 | 0.224 | 0.751 | -0.0531 | -0.315 | 0.0161 | -0.181 | 0.569 | -1.39 (inactive) | -0.236 | -0.0645 |
| COc1ccc(C(=O)Nc2cccc(CN3C(=O)[C@]4(O[C@H](CC(=O)N5Cc6ccccc6C[C@H]5CO)[C@@H]([Si](C)(C)c5ccc(OC)cc5)[C@@H]4C)c4ccccc43)c2)cc1 | -0.24 | 0.822 | -0.159 | 0.426 | 0.424 | 0.466 | 0.762 | -1.66 (inactive) | 0.208 | -0.211 |
